# PubChem BioAssay AID1159580 (chemical genetic matrix, 2015)
# In all, about 5,500 compounds went through this assay and about 2,000 (36%) were called active. Roughly 18% stayed inconclusive and do not appear here. No stated cut-off is given here; in the data, active means normalized growth mostly below about 0.91 (no sharp cut-off); inconclusive means no clear call, values can overlap the other calls; inactive means mostly above about 0.92. The list shows a part of the results.
# Assay: chemical genetic growth profiling, strain panel (AID 1159580);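 further: tested at 20 µM; growth read once vehicle control cultures reached saturation at 30 °C; 1 = growth at the plate median or of vehicle wells; lower values mean less growth of the strain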
# Conditions: growth OD
structure (smiles),measurement,setting,value
CC(=O)[C@H]1CCC2C3CCC4=CC(=O)CC[C@]4(C)C3CC[C@@]21C (some centres not stated),normalized growth,"S. cerevisiae deletion strains, locus YJR075W, strain HOC1, hits give low values",0.949 (inactive)
same,normalized growth,"S. cerevisiae deletion strains, locus YKL009W, strain mrt4, hits give low values",0.914 (inactive)
same,normalized growth,"S. cerevisiae deletion strains, locus YKL068W, hits give low values",0.947 (inactive)
same,normalized growth,"S. cerevisiae deletion strains, locus YKL085W, strain MDH1 (second series), hits give low values",0.929 (active)
same,normalized growth,"S. cerevisiae deletion strains, locus YKL085W, strain MDH1, hits give low values",0.929 (active)
same,normalized growth,"S. cerevisiae deletion strains, locus YKL160W, strain elf1, hits give low values",0.913 (inactive)
same,normalized growth,"S. cerevisiae deletion strains, locus YKL190W, strain CNB1, hits give low values",0.978 (inactive)
same,normalized growth,"S. cerevisiae deletion strains, locus YKR001C, strain vps1, hits give low values",0.704 (active)
same,normalized growth,"S. cerevisiae deletion strains, locus YKR026C, strain gcn3, hits give low values",0.981 (inactive)
same,normalized growth,"S. cerevisiae deletion strains, locus YKR091W, strain srl3, hits give low values",0.977 (inactive)
same,normalized growth,"S. cerevisiae deletion strains, locus YLL001W, strain dnm1, hits give low values",0.989 (inactive)
same,normalized growth,"S. cerevisiae deletion strains, locus YLL026W, hits give low values",0.978 (inactive)
same,normalized growth,"S. cerevisiae deletion strains, locus YLL041C, strain sdh2, hits give low values",0.977 (inactive)
same,normalized growth,"S. cerevisiae deletion strains, locus YLR027C, strain aat2, hits give low values",0.95 (inactive)
same,normalized growth,"S. cerevisiae deletion strains, locus YLR039C, strain RIC1, hits give low values",0.447 (active)
same,normalized growth,"S. cerevisiae deletion strains, locus YLR058C, strain SHM2, hits give low values",0.974 (inactive)
same,normalized growth,"S. cerevisiae deletion strains, locus YLR102C, strain apc9, hits give low values",0.942 (inactive)
same,normalized growth,"S. cerevisiae deletion strains, locus YLR113W, strain HOG1, hits give low values",0.958 (inactive)
same,normalized growth,"S. cerevisiae deletion strains, locus YLR221C, strain rsa3, hits give low values",0.955 (inactive)
same,normalized growth,"S. cerevisiae deletion strains, locus YLR258W, strain gsy2, hits give low values",0.962 (inactive)
same,normalized growth,"S. cerevisiae deletion strains, locus YLR262C, strain YPT6 (second series), hits give low values",0.475 (active)
same,normalized growth,"S. cerevisiae deletion strains, locus YLR262C, strain YPT6, hits give low values",0.494 (active)
same,normalized growth,"S. cerevisiae deletion strains, locus YLR268W, strain sec22, hits give low values",0.718 (active)
same,normalized growth,"S. cerevisiae deletion strains, locus YLR320W, strain mms22, hits give low values",0.615 (active)
same,normalized growth,"S. cerevisiae deletion strains, locus YLR330W, strain CHS5, hits give low values",0.978 (inactive)
same,normalized growth,"S. cerevisiae deletion strains, locus YLR342W, strain FKS1 (second series), hits give low values",0.814 (inactive)
same,normalized growth,"S. cerevisiae deletion strains, locus YLR342W, strain FKS1, hits give low values",0.94 (inactive)
same,normalized growth,"S. cerevisiae deletion strains, locus YLR357W, strain rsc2, hits give low values",1.05 (inactive)
same,normalized growth,"S. cerevisiae deletion strains, locus YLR370C, strain arc18, hits give low values",0.957 (inactive)
same,normalized growth,"S. cerevisiae deletion strains, locus YLR371W, strain rom2, hits give low values",0.904 (active)
same,normalized growth,"S. cerevisiae deletion strains, locus YLR384C, strain iki3, hits give low values",0.968 (inactive)
same,normalized growth,"S. cerevisiae deletion strains, locus YLR418C, strain cdc73, hits give low values",0.441 (active)
same,normalized growth,"S. cerevisiae deletion strains, locus YML016C, strain PPZ1, hits give low values",0.963 (inactive)
same,normalized growth,"S. cerevisiae deletion strains, locus YML032C, strain rad52, hits give low values",0.76 (active)
same,normalized growth,"S. cerevisiae deletion strains, locus YML120C, strain ndi1, hits give low values",0.966 (inactive)
same,normalized growth,"S. cerevisiae deletion strains, locus YML124C, strain tub3, hits give low values",0.942 (inactive)
same,normalized growth,"S. cerevisiae deletion strains, locus YMR058W, strain fet3, hits give low values",0.923 (inactive)
same,normalized growth,"S. cerevisiae deletion strains, locus YMR078C, strain ctf18, hits give low values",0.724 (active)
same,normalized growth,"S. cerevisiae deletion strains, locus YMR125W, strain sto1, hits give low values",0.942 (inactive)
same,normalized growth,"S. cerevisiae deletion strains, locus YMR129W, hits give low values",0.976 (inactive)
same,normalized growth,"S. cerevisiae deletion strains, locus YMR205C, strain PFK2, hits give low values",0.813 (active)
same,normalized growth,"S. cerevisiae deletion strains, locus YMR223W, strain ubp8, hits give low values",0.782 (active)
same,normalized growth,"S. cerevisiae deletion strains, locus YMR231W, strain pep5, hits give low values",0.96 (inactive)
same,normalized growth,"S. cerevisiae deletion strains, locus YMR263W, strain SAP30, hits give low values",0.973 (inactive)
same,normalized growth,"S. cerevisiae deletion strains, locus YMR307W, strain GAS1, hits give low values",0.78 (inactive)
same,normalized growth,"S. cerevisiae deletion strains, locus YNL067W, strain RPL9B, hits give low values",0.952 (inactive)
same,normalized growth,"S. cerevisiae deletion strains, locus YNL071W, strain lat1, hits give low values",0.632 (active)
same,normalized growth,"S. cerevisiae deletion strains, locus YNL128W, strain TEP1, hits give low values",0.99 (inactive)
same,normalized growth,"S. cerevisiae deletion strains, locus YNL153C, strain GIM3, hits give low values",0.967 (inactive)
same,normalized growth,"S. cerevisiae deletion strains, locus YNL183C, strain NPR1, hits give low values",0.933 (inactive)
same,normalized growth,"S. cerevisiae deletion strains, locus YNL209W, strain ssb2, hits give low values",0.991 (inactive)
same,normalized growth,"S. cerevisiae deletion strains, locus YNL233W, strain BNI4, hits give low values",0.947 (inactive)
same,normalized growth,"S. cerevisiae deletion strains, locus YNL248C, strain rpa49, hits give low values",0.94 (inactive)
same,normalized growth,"S. cerevisiae deletion strains, locus YNL250W, strain rad50, hits give low values",0.917 (inactive)
same,normalized growth,"S. cerevisiae deletion strains, locus YNL271C, strain bni1, hits give low values",0.889 (active)
same,normalized growth,"S. cerevisiae deletion strains, locus YNL298W, strain CLA4, hits give low values",0.865 (active)
same,normalized growth,"S. cerevisiae deletion strains, locus YNL307C, strain MCK1, hits give low values",0.185 (active)
same,normalized growth,"S. cerevisiae deletion strains, locus YNL322C, strain KRE1 (second series), hits give low values",1 (inactive)
same,normalized growth,"S. cerevisiae deletion strains, locus YNL322C, strain KRE1, hits give low values",0.989 (inactive)
same,normalized growth,"S. cerevisiae deletion strains, locus YNR049C, strain mso1, hits give low values",0.975 (inactive)
same,normalized growth,"S. cerevisiae deletion strains, locus YNR052C, strain pop2, hits give low values",0.733 (active)
same,normalized growth,"S. cerevisiae deletion strains, locus YOL006C, strain TOP1, hits give low values",0.652 (inactive)
same,normalized growth,"S. cerevisiae deletion strains, locus YOL012C, strain htz1",0.798 (inactive)
same,normalized growth,"S. cerevisiae deletion strains, locus YOL147C, strain pex11, hits give low values",0.527 (active)
same,normalized growth,"S. cerevisiae deletion strains, locus YOR001W, strain rrp6, hits give low values",0.934 (inactive)
same,normalized growth,"S. cerevisiae deletion strains, locus YOR061W, strain CKA2, hits give low values",0.964 (inactive)
same,normalized growth,"S. cerevisiae deletion strains, locus YOR069W, strain VPS5, hits give low values",0.978 (inactive)
same,normalized growth,"S. cerevisiae deletion strains, locus YOR070C, strain gyp1, hits give low values",0.955 (inactive)
same,normalized growth,"S. cerevisiae deletion strains, locus YOR080W, strain dia2, hits give low values",0.993 (inactive)
same,normalized growth,"S. cerevisiae deletion strains, locus YOR083W, strain WHI5, hits give low values",0.941 (inactive)
same,normalized growth,"S. cerevisiae deletion strains, locus YOR106W, strain vam3, hits give low values",0.95 (inactive)
same,normalized growth,"S. cerevisiae deletion strains, locus YOR136W, strain idh2, hits give low values",0.943 (inactive)
same,normalized growth,"S. cerevisiae deletion strains, locus YOR144C, strain elg1, hits give low values",0.852 (active)
same,normalized growth,"S. cerevisiae deletion strains, locus YOR184W, strain ser1, hits give low values",0.284 (active)
same,normalized growth,"S. cerevisiae deletion strains, locus YOR231W, strain MKK1, hits give low values",0.937 (inactive)
same,normalized growth,"S. cerevisiae deletion strains, locus YOR265W, strain rbl2, hits give low values",0.967 (inactive)
same,normalized growth,"S. cerevisiae deletion strains, locus YOR270C, strain vph1, hits give low values",0.704 (active)
same,normalized growth,"S. cerevisiae deletion strains, locus YOR290C, strain snf2, hits give low values",0.926 (inactive)
same,normalized growth,"S. cerevisiae deletion strains, locus YOR316C, strain cot1, hits give low values",0.884 (active)
same,normalized growth,"S. cerevisiae deletion strains, locus YPL051W, strain arl3, hits give low values",0.903 (active)
same,normalized growth,"S. cerevisiae deletion strains, locus YPL055C, strain LGE1, hits give low values",0.929 (inactive)
same,normalized growth,"S. cerevisiae deletion strains, locus YPL078C, strain atp4, hits give low values",0.874 (active)
same,normalized growth,"S. cerevisiae deletion strains, locus YPL106C, strain sse1, hits give low values",1.05 (inactive)
same,normalized growth,"S. cerevisiae deletion strains, locus YPL240C, strain hsp82, hits give low values",0.964 (inactive)
same,normalized growth,"S. cerevisiae deletion strains, locus YPL241C, strain CIN2, hits give low values",0.977 (inactive)
same,normalized growth,"S. cerevisiae deletion strains, locus YPL256C, strain CLN2, hits give low values",0.981 (inactive)
same,normalized growth,"S. cerevisiae deletion strains, locus YPR119W, strain clb2, hits give low values",0.919 (active)
same,normalized growth,"S. cerevisiae deletion strains, locus YPR141C, strain kar3, hits give low values",0.937 (inactive)
same,normalized growth,"S. cerevisiae deletion strains, locus YPR163C, strain tif3, hits give low values",0.527 (active)
same,normalized growth,"S. cerevisiae deletion strains, locus YPR167C, strain met16, hits give low values",0.945 (inactive)
same,normalized growth,"S. cerevisiae deletion strains, strain wtn01, hits give low values",0.789 (active)
same,normalized growth,"S. cerevisiae strains, strain wild type, hits give low values",0.974 (inactive)
